Test results: ChEMBL document CHEMBL3988442, “University of Dundee, Small-Polar-MMV Screening Library” (2021)

The compounds below were run against T1, Tyrosyl-tRNA synthetase, putative (Trypanosoma cruzi (strain CL Brener)) (UniProt Q4DSP6) (assay: Trypanosoma cruzi tyrosyl tRNA synthetase (TcYRS) _High Tyrosine SOP). Conditions: 30 µM.
T1 sequence (whole entry): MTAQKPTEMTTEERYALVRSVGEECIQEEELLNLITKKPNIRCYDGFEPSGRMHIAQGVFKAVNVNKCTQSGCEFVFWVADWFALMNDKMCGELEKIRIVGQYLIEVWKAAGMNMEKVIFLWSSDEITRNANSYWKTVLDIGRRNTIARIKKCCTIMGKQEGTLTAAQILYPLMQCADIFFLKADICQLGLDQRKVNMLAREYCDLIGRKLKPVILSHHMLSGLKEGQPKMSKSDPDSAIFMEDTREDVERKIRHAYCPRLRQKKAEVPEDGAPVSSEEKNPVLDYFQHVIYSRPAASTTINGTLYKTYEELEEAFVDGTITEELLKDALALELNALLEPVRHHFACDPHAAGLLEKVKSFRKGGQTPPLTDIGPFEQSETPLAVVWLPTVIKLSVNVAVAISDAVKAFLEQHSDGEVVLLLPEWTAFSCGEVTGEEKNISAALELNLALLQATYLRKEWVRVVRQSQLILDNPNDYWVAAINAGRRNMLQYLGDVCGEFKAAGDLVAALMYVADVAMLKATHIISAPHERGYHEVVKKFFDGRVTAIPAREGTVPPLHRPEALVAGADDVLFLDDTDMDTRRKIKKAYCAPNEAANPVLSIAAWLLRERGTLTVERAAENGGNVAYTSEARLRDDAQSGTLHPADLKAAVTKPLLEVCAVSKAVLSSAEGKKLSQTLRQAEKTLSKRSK
Type: functional
Set-up: scale not given: in the data most compounds retested in dose-response had high values
`O=C(c1cscn1)N1C[C@@H]2[C@@H](C1)OCC(=O)N2CC1CCCC1` showed a Percent Effect of -87.1%. For `CN(CC(F)(F)F)C(=O)C1CSCN1C(=O)OC(C)(C)C` (stereo not given), the Percent Effect was 1.07%. With `Cc1nc(C2CCCN(C(=O)c3ccco3)C2)no1` (stereo not given) the Percent Effect was 1.04%. `Cn1ccc(C(=O)N2CCN(c3cc(C#N)ccn3)CC2)cc1=O` was tested, and the Percent Effect was 5.42%. With `CC(=O)N1CCOCC2(CCN(Cc3ccc(C)s3)CC2)C1` the Percent Effect was 4.17%. `CCc1cccc(N2CCC(NC(=O)c3cc[nH]n3)CC2)c1` was tested, and the Percent Effect was 2.08%. For `C[S+]([O-])c1nncn1CC(=O)c1ccc(Cl)c(Cl)c1` (stereo not given), the Percent Effect was -4.3%. `Cn1ccc(C(=O)N2CCN(c3ncccn3)CC2)cc1=O` gave a Percent Effect of 3.45%. Compound `Cc1nccn1-c1cccc(C2CCCN(C3CCCCC3)C2)n1` (stereo not given) has a Percent Effect of 22.6%. In the case of `CC(C)N1CCOCC2(CN(Cc3nccs3)CCO2)C1` (stereo not given), the Percent Effect is reported as 9.52%. `Cc1ccc2c(c1)OCCCC2NCc1nnc2n1CCCCC2` (stereo not given) was tested, and the Percent Effect was -15.1%. In the case of `NC(=O)c1csc(C(=O)N2CCCC(n3ccnc3)C2)c1` (stereo not given), the Percent Effect is reported as 4.17%. `Cc1cc(CN(C)C(=O)C2CCCN(C(=O)c3cccs3)C2)no1` (stereo not given) gave a Percent Effect of 5.38%. `CS(=O)(=O)NCCNC(=O)C1(c2cccc(Cl)c2)CC1` was tested, and the Percent Effect was 3.16%. `CC(C)CCN1CCN(Cc2nc(C3CC3)no2)CC1` was tested, and the Percent Effect was 2.97%. Work on `Cc1nnc2n1CCN(Cc1csc(-c3ccc(F)cc3)n1)C2` yielded a Percent Effect of 3.96%. `Cc1cc(NC(=O)NCC(C)O)n(C)n1` (stereo not given) showed a Percent Effect of 2.45%. `O=C(c1cccc(NCCO)c1)N1CCOCC1` gave a Percent Effect of 2.15%. `CNc1cc(C)nc(C2CN(Cc3ccc(C)nc3)CCO2)c1` (stereo not given) was tested, and the Percent Effect was 3.23%. Work on `Cc1ccc(CNC(=O)NCc2cccnc2N(C)C)s1` yielded a Percent Effect of 8.74%. Compound `CN(CCN1CCOCC1)C(=O)CCc1cccc(Cl)c1` has a Percent Effect of 1.06%. Work on `CCC(=O)NCCc1cc(N2CCN(C(C)=O)CC2)nc(C2CC2)n1` yielded a Percent Effect of 2.15%. With `Cc1cc(NC(=O)NCc2cccnc2OC(C)C)n(C)n1` the Percent Effect was 3.12%. `CC(C)CCC(C)NC(=O)c1ccc(OCC(N)=O)cc1` (stereo not given) showed a Percent Effect of 5.82%. Work on `CN(C)C(=O)COC[C@]12COC[C@H]1CN(Cc1ccoc1)C2` yielded a Percent Effect of 4.3%. `O=C(COCc1nc(-c2ccncc2)no1)N1CCCCCC1` was tested, and the Percent Effect was 5.38%. `CCN(CC)C(=O)CCNC(=O)Cc1nc(-c2ccco2)oc1C` showed a Percent Effect of -1.64%. In the case of `O=C1COc2c(cccc2C(=O)N2CCCCC2Cn2cccn2)N1` (stereo not given), the Percent Effect is reported as 6.67%. `CCN1CCCC1CN(CCN(C)C)S(=O)(=O)c1ccc(C#N)cc1` (stereo not given) gave a Percent Effect of 4.3%. Compound `Cc1nsc(N2CCCN(c3nc(C4CC4)ns3)CC2)n1` has a Percent Effect of 1.07%. `Cc1nc(CC(=O)N2CCCCC2c2ccn3ccnc3n2)cs1` (stereo not given) gave a Percent Effect of -1.07%. Work on `CN(Cc1ccc(F)cc1)CC1(O)CCN(C(=O)c2ccccc2)C1` (stereo not given) yielded a Percent Effect of 2.15%. In the case of `Cc1nc(NC(=O)CN2CCc3c(nc(C(C)C)n3C)C2)sc1C`, the Percent Effect is reported as 6.88%. `Cc1cccc(-c2ccc3nc(C4CCN(CC5CC5)CC4)nn3c2)c1` was tested, and the Percent Effect was 3.12%. `CC(O)CN1CCC(CNCc2c[nH]nc2C(C)(C)C)CC1` (stereo not given) gave a Percent Effect of 4.43%. For `FC(F)(F)Cc1noc(CN2CCCC2c2noc(C3CC3)n2)n1` (stereo not given), the Percent Effect was 7.39%. In the case of `COc1c(C2CCCN2CC(=O)Nc2cc(C)no2)c(C)nn1C` (stereo not given), the Percent Effect is reported as 5.94%. Compound `CCN(Cc1ccc2c(c1)OCCO2)S(=O)(=O)N(C)C(C)C` has a Percent Effect of 0%. `CN(Cc1cccc(F)c1)C(=O)CN1CCCCC1Cn1cncn1` (stereo not given) was tested, and the Percent Effect was 4.3%. Work on `Cc1nc(CN2CCCC2c2ccsc2)nc2ccccc12` (stereo not given) yielded a Percent Effect of 9.38%.
